Out of some 5,500 compounds screened, about 2,000 (36%) were called active. Roughly 18% stayed inconclusive and do not appear here. Cut-off read from the data, not from the text of the source: active = normalized growth mostly below about 0.91 (no sharp cut-off); inconclusive = no clear call, values can overlap the other calls; inactive = mostly above about 0.92. The list shows a part of the results.
Experiment: chemical genetic growth profiling, strain panel (AID 1159580);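 note: tested at 20 µM; growth read once vehicle control cultures reached saturation at 30 °C; 1 = growth at the plate median or of vehicle wells; lower values mean less growth of the strain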
Details: S. cerevisiae deletion strains, growth OD

Measured: normalized growth

O=C(Nc1ccncc1)c1cc(-c2ccccc2)oc1C(F)(F)F
active: locus YLR113W, strain HOG1, active compounds read low 0.843
inactive: locus YAR019C, strain CDC15, active compounds read low 0.99 | locus YBL105C, strain PKC1, active compounds read low 0.985 | locus YBR135W, strain CKS1, active compounds read low 0.991 | locus YBR136W, strain MEC1, active compounds read low 0.988 | locus YBR160W, strain CDC28, active compounds read low 0.983 | locus YDL017W, strain CDC7, active compounds read low 0.991 | locus YDL028C, strain MPS1, active compounds read low 0.993 | locus YDL101C, strain DUN1, active compounds read low 0.992 | locus YDL108W, strain KIN28, active compounds read low 0.991 | locus YDL132W, strain cdc53, active compounds read low 0.979 | locus YDL214C, strain PRR2, active compounds read low 0.953 | locus YDR052C, strain DBF4, active compounds read low 0.989 | locus YDR054C, strain cdc34, active compounds read low 0.981 | locus YDR226W, strain ADK1, active compounds read low 0.989 | locus YDR477W, strain SNF1, active compounds read low 0.973 | locus YER123W, strain YCK3, active compounds read low 0.946 | locus YER133W, strain GLC7, active compounds read low 0.976 | locus YFL009W, strain cdc4, active compounds read low 0.99 | locus YFL029C, strain CAK1, active compounds read low 0.984 | locus YFR003C, strain YPI1, active compounds read low 0.99 | locus YFR019W, strain FAB1, active compounds read low 0.993 | locus YFR028C, strain CDC14, active compounds read low 0.984 | locus YGR040W, strain KSS1, active compounds read low 0.962 | locus YGR052W, strain FMP48, active compounds read low 1 | locus YGR092W, strain DBF2, active compounds read low 0.949 | locus YHR030C, strain SLT2, active compounds read low 1 | locus YHR079C, strain IRE1, active compounds read low 0.941 | locus YHR082C, strain KSP1, active compounds read low 1.01 | locus YHR205W, strain SCH9, active compounds read low 0.998 | locus YIL147C, strain SLN1, active compounds read low 0.994 | locus YJL095W, strain BCK1, active compounds read low 0.991 | locus YJL128C, strain PBS2, active compounds read low 0.958 | locus YJL157C, strain FAR1, active compounds read low 0.952 | locus YJR016C, strain ILV3, active compounds read low 0.988 | locus YJR066W, strain TOR1 (second series), active compounds read low 0.937 | locus YJR066W, strain TOR1, active compounds read low 1.03 | locus YKL048C, strain ELM1, active compounds read low 0.976 | locus YKL067W, strain YNK1, active compounds read low 0.968 | locus YKL101W, strain HSL1, active compounds read low 0.977 | locus YKL193C, strain SDS22, active compounds read low 0.988 | locus YKL203C, strain TOR2, active compounds read low 1.04 | locus YLR133W, strain CKI1, active compounds read low 0.975 | locus YLR403W, strain SFP1, active compounds read low 0.987 | locus YML070W, strain DAK1, active compounds read low 0.951 | locus YMR001C, strain CDC5, active compounds read low 0.996 | locus YMR205C, strain PFK2 (second series), active compounds read low 0.973 | locus YMR277W, strain FCP1, active compounds read low 0.993 | locus YNL006W, strain LST8, active compounds read low 0.992 | locus YNL020C, strain ARK1, active compounds read low 0.985 | locus YNL161W, strain CBK1, active compounds read low 0.982 | locus YNL183C, strain NPR1, active compounds read low 0.965 | locus YNL207W, strain RIO2, active compounds read low 0.98 | locus YNL222W, strain SSU72, active compounds read low 0.977 | locus YNL307C, strain MCK1 (second series), active compounds read low 0.976 | locus YOL078W, strain AVO1, active compounds read low 0.988 | locus YOL136C, strain PFK27, active compounds read low 0.953 | locus YOR061W, strain CKA2, active compounds read low 0.991 | locus YOR119C, strain RIO1, active compounds read low 1.03 | locus YOR231W, strain MKK1, active compounds read low 0.908 | locus YOR329C, strain SCD5, active compounds read low 0.998 | locus YPL031C, strain PHO85, active compounds read low 0.964 | locus YPL153C, strain RAD53, active compounds read low 0.959 | locus YPL204W, strain HRR25, active compounds read low 0.953 | locus YPL209C, strain IPL1, active compounds read low 0.976 | locus YPL256C, strain CLN2, active compounds read low 0.868 | locus YPR025C, strain CCL1, active compounds read low 0.99 | locus YPR106W, strain ISR1, active compounds read low 0.979 | locus YPR111W, strain DBF20, active compounds read low 0.98 | strain NNK1, active compounds read low 0.993 | strain TSCII, active compounds read low 0.989
